Assay [1] is described as follows: LFS_MB_1R medulloblastoma cell growth inhibition, synergistic combos for chromothripsis tumors, cisplatin or BGB combos (AID 1671452).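 Note: cells exposed for 96 hours before readout.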 As to conditions: LFS_MB_1R medulloblastoma cells, stronger effect = higher value.
Assay [2] is described as follows: CRL2098 osteosarcoma cell growth inhibition, synergistic combos for chromothripsis tumors, BGB or cisplatin IC20 combos (AID 1671454).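 Note: cells exposed for 96 h before readout; 0% = vehicle DMSO and 100% = killing by high DMSO.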 To be noted: CRL2098 osteosarcoma cells, drug combinations, stronger effect = higher value.
Assay [3] can be described thus: HD-MB03 medulloblastoma cell growth inhibition, synergistic combos for chromothripsis tumors, BGB or cisplatin IC20 combos (AID 1671455; in the data active = inhibition above about 83%;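 note: 0% = vehicle DMSO and 100% = high DMSO as cytotoxic control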). To be noted: HD-MB03 medulloblastoma cells, stronger effect = higher value.
Assay [4] can be described thus: UWB1.289 ovarian carcinoma cell growth inhibition, synergistic combos for chromothripsis tumors, BGB or cisplatin combos (AID 1671456).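 Note: cells exposed to compound for four days; 0% = vehicle DMSO and 100% = killing by high DMSO.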 As to conditions: UWB1.289 ovarian carcinoma cells, stronger effect = higher value.
Assay [5] is described as follows: LFS_MB_2R medulloblastoma cell growth inhibition, synergistic combos for chromothripsis tumors, cisplatin combos (AID 1671457).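 Note: cells exposed to compound for four days before readout.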 To be noted: LFS_MB_2R medulloblastoma cells, stronger effect = higher value.
Assay [6] in a line: UWB1.289_BRCA1 ovarian cancer growth, cell-based, BGB or cisplatin combinations (AID 1671459). To be noted: UWB1.289 BRCA1 ovarian carcinoma, drug combinations, stronger effect = higher value.
The nature of assay [7]: human astrocyte viability loss, single and combined drugs, cytotoxicity control for chromothriptic childhood tumor combination screen, cell-based, BGB or cisplatin IC20 combos (AID 1671460).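 Note: cells exposed to compounds for 96 hours before viability readout; 0% = vehicle and 100% = killing control.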 As to conditions: Human astrocytes, drug combinations, stronger effect = higher value.
Assay [8] is described as follows: growth inhibition of CRL1545 osteosarcoma cells, cell-based, cisplatin and BGB IC20 combos (AID 1671464).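 Note: cells exposed to compound for 96 hours before readout; 0% = vehicle DMSO and 100% = high DMSO killing control.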 To be noted: stronger effect = higher value.
The nature of assay [9]: kinase inhibitors against Plasmodium liver-stage infection, cell-based, known kinase inhibitor set, luminescence, hepatoma host viability (AID 624392; call rule not given here;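 note: infected cells incubated roughly two days before readout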). As to conditions: Plasmodium liver stage in hepatoma cells, luciferase luminescence, concentration not given here; liver cell % of control: measured here: host liver cell viability; parasite % of control: stronger effect = lower value.

Assay [10] is described as follows: liver-stage malaria parasite growth inhibition, primary screen, cell-based, HepG2, luciferase luminescence, HepG2 viability (AID 624349; in the data active = parasite load remaining mostly below about 12%, no sharp cut-off; inactive = mostly above about 10%;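 note: 100% = mean of DMSO negative control wells on the same plate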). To be noted: P. berghei liver stage in HepG2, luciferase luminescence, concentration not given here; parasite load remaining: stronger effect = lower value; viability: measured here: HepG2 viability without parasites.
Assay [11] concerns the target Mitogen-activated protein kinase 7 (Homo sapiens) (UniProt Q13164). The experiment in a line: ERK5 transactivation activators in reporter cells, primary screen, cell-based, HTS (AID 1508626;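 active = luciferase signal above three times the same-plate solvent-only control wells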;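 note: luciferase driven by Gal4-ERK5 fusion binding five Gal4 sites before minimal TATA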). To be noted: HeLa Gal4-ERK5 transactivation, 18 h, at 5 µM, stronger effect = higher value.
Assay [12] has as its target NAD(+) hydrolase SARM1 (Homo sapiens) (UniProt Q6SZW1). The experiment in a line: SARM1 TIR NADase inhibitors, cell lysate, NAD-Glo luminescence (AID 1508614;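 active = compound whose remaining NAD level is above about 45 nM, limit read from the data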;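 note: higher remaining NAD means stronger inhibition of SARM1 NADase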). To be noted: SAM-TIR HEK293T lysate NADase, at 1 µM, stronger effect = higher value.
Setting [13] is: measured here: combination with BGB IC40, at 0.05 µM.
Where [14] appears, read: measured here: combination with cisplatin, at 0.5 µM.
[15] abbreviates: measured here: combination with cisplatin, at 5 µM.
The mark [16] stands for this setting: measured here: combination with BGB at IC20, at 0.5 µM.
Where [17] appears, read: measured here: combination with cisplatin at IC20, at 0.5 µM.
Setting [18] is: measured here: combo with BGB at IC20, at 0.5 µM.
Setting [19] is: measured here: combo with cisplatin at IC20, at 0.5 µM.
The mark [20] stands for this setting: measured here: inhibition with BGB combination, at 0.05 µM.
Where [21] appears, read: measured here: inhibition with cisplatin combination, at 0.05 µM.
Setting [22] is: BGB combination, concentration series, at 5 µM.
The mark [23] stands for this setting: cisplatin combination, concentration series, at 5 µM.
Where [24] appears, read: measured here: combo with BGB IC20, at 0.5 µM.
[25] abbreviates: measured here: combo with cisplatin IC20, at 0.5 µM.
Where [26] appears, read: measured here: with BGB IC20 combination, at 0.5 µM.
[27] abbreviates: measured here: with cisplatin IC20 combination, at 0.5 µM.

Values joined by “and” are separate entries in the source; they are usually repeats but may differ in a detail not shown here. Equal entries are not always repeated. Active and inactive are the calls of the source. Cut-off read from the data, not from the text of the source, unless noted: active = inhibition above about 80%; inactive = the rest.

Mitogen-activated protein kinase 7 (Homo sapiens), sequence (Q13164 whole entry, looked up, the tested form may be a part): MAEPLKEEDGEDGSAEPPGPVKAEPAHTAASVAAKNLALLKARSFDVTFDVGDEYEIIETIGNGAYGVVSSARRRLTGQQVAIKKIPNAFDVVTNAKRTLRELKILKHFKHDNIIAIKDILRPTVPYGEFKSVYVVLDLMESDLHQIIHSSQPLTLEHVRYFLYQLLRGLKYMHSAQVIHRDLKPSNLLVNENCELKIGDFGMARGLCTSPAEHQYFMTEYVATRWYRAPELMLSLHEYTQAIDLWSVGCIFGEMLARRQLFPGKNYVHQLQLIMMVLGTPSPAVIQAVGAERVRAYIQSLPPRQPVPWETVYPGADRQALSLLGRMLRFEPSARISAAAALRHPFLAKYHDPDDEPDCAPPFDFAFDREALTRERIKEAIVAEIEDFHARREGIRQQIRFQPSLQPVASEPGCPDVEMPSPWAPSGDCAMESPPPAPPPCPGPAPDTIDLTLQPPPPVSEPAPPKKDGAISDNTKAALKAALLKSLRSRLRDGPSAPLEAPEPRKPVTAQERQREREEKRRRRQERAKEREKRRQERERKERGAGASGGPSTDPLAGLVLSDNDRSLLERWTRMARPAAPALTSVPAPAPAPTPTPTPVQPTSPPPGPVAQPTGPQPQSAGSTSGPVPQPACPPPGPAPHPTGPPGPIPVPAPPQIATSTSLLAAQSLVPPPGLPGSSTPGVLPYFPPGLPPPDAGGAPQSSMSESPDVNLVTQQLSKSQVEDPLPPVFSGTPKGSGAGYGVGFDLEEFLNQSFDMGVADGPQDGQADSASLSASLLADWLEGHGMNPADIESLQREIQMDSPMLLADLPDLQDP
NAD(+) hydrolase SARM1 (Homo sapiens), sequence (Q6SZW1 whole entry, looked up): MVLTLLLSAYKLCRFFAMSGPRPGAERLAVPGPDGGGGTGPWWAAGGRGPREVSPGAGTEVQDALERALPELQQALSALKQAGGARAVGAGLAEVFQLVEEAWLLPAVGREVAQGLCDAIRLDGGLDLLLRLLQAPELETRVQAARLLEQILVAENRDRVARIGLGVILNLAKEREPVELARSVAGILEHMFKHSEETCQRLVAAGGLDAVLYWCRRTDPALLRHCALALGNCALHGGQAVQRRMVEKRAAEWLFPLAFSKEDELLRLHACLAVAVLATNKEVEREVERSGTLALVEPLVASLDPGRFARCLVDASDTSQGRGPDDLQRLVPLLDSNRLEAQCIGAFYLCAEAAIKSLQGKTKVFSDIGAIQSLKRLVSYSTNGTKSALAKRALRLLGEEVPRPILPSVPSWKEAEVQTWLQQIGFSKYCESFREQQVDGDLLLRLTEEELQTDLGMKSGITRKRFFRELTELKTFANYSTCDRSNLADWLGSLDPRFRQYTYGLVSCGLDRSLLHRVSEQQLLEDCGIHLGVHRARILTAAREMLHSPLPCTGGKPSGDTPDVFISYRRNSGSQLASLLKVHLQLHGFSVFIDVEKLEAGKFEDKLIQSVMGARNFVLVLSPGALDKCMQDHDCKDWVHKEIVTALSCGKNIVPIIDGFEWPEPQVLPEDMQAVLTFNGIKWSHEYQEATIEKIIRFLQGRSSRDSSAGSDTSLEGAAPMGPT

As for `O=C(CCCCCCNC(=O)c1cnc(N(c2ccccc2)c2ccccc2)nc1)NO`, the inhibition is -2.12% (inactive) and -15.9% (inactive) in assay [1] (at 0.5 µM); -29.1% and -24.9% in [1] (setting [13]); 6.1% and -31.8% in assay [1] (setting [14]); 84.8% and 59.4% in assay [1] (setting [15]); -71.5% (inactive) and -77.4% (inactive) in assay [2] (at 0.5 µM); -57.1% and -110% in assay [2] (setting [16]). The inhibition is -110% and -74.1% in assay [2] (setting [17]); 1.23% (inactive) and -11.6% (inactive) in assay [3] (at 0.5 µM); -8.85% and -13.2% in assay [3] (setting [18]); 14.2% and -7.98% in [3] (setting [19]); 1.59% (inactive) and 9.83% (inactive) in assay [4] (at 0.5 µM); -25.2% and -41.7% in assay [4] (setting [20]). In addition, the inhibition was -17.6% and -12.7% in assay [4] (setting [21]); -17.5% (inactive) and -17% (inactive) in assay [5] (at 0.5 µM); -3.75% and -9.43% in [5] (setting [14]); 74.7% and 60.9% in assay [5] (setting [15]); 47.7% and 28.3% in assay [6] (setting [22]); 1.98% (inactive) and -9.53% (inactive) in assay [6] (at 0.5 µM). In addition, the inhibition in assay [6] (setting [23]) is 66.1% and 58.6%; in assay [7] (at 0.5 µM), -18.3% (inactive) and 0.04% (inactive); in [7] (setting [24]), -21.3% and 12.4%; in [7] (setting [25]) it was -18.3% and -8.91%; in assay [8] (at 0.5 µM), -14% (inactive) and -9.25% (inactive); in assay [8] (setting [26]), -11% and -28.2%. Also, the inhibition in [8] (setting [27]) is -17.4% and -1.39%; in assay [8] (single agent, at 0.05 µM), -31.8% and -21.9%; in assay [8] (single agent, at 5 µM), 89.1% and 74.4%.
Take `Cn1c(=O)n(-c2ccc(C(C)(C)C#N)cc2)c2c3cc(-c4cnc5ccccc5c4)ccc3ncc21`: in assay [9], the liver cell % of control was 79.1% and 72.9%; the parasite % of control is 288% (inactive) and 494% (inactive) and 6.49% (inactive).
Turning to `c1cc(OCCN2CCCCC2)cc(-c2n[nH]c3ccc(-c4ncn[nH]4)cc23)c1`, in [9], the liver cell % of control is 77.7% and 82.4% and 94%; the parasite % of control is 63.2% (inactive) and 149% (inactive) and 87% (inactive).
With `CCCCc1nc2cc(/C=C/C(=O)NO)ccc2n1CCN(CC)CC`, the inhibition in assay [1] (at 0.5 µM) was 31% (inactive); in [1] (setting [13]), -30.9%; in assay [1] (setting [14]), 45.7%; in assay [1] (setting [15]), 97.5%; in assay [2] (at 0.5 µM), -2.27% (inactive); in assay [2] (setting [16]), -16.1%. Moreover, the inhibition in [2] (setting [17]) is 1.66%; in assay [3] (at 0.5 µM) it was 93.3% (active); in [3] (setting [18]), 95.7%; in assay [3] (setting [19]), 99.3%; in [4] (at 0.5 µM) it was 46.9% (inactive); in [4] (setting [20]), 11.6%. Also, the inhibition in assay [4] (setting [21]) is 0.198%; in [5] (at 0.5 µM), 26.1% (inactive); in assay [5] (setting [14]), 56.5%; in assay [5] (setting [15]), 98.1%; in [6] (setting [22]) it was 115%; in [6] (at 0.5 µM) it was 51.5% (inactive). Further, the inhibition in assay [6] (setting [23]) is 127%; in [7] (at 0.5 µM) it was 41.3% (inactive); in assay [7] (setting [24]), 44.4%; in assay [7] (setting [25]), 26%; in assay [8] (at 0.5 µM) it was 81.5% (active); in assay [8] (setting [26]) it was 67.7%. Also, the inhibition in assay [8] (setting [27]) was 88.2%; in assay [8] (single agent, at 0.05 µM), -14.8%; in assay [8] (single agent, at 5 µM), 93.1%.
Take `Cc1ccc(C(=O)Nc2cccc(C(F)(F)F)c2)cc1-c1ccc2nc(NCCN3CCOCC3)ncc2c1`: in assay [9], the liver cell % of control is 51.5% and 76.3% and 85.2%; the parasite % of control is 60.4% (inactive) and 252% (inactive) and 87.5% (inactive).
With `Cc1ccc([N+](=O)[O-])cc1S(=O)(=O)N(C)/N=C/c1cnc2ccc(Br)cn12`, the parasite load remaining in assay [10] is 40.5% (inactive). This compound also gave a viability in assay [10] of 60.2%. Besides, the inhibition in assay [1] (at 0.5 µM) was 82.3% (active); in assay [1] (setting [13]), -47.5%; in assay [1] (setting [14]), 77.8%; in assay [1] (setting [15]) it was 97.4%; in [2] (at 0.5 µM), 89.7% (active); in [2] (setting [16]) it was 91.5%. Also, the inhibition was 95.8% in assay [2] (setting [17]); 84.2% (active) in assay [3] (at 0.5 µM); 85% in assay [3] (setting [18]); 81.5% in assay [3] (setting [19]); 63.4% (inactive) in [4] (at 0.5 µM); -17.5% in assay [4] (setting [20]). The inhibition in assay [4] (setting [21]) was -14.7%; in assay [5] (at 0.5 µM), 63.9% (inactive); in assay [5] (setting [14]), 63.1%; in assay [5] (setting [15]) it was 90.7%; in assay [6] (setting [22]), 89.2%; in assay [6] (at 0.5 µM) it was 73.9% (inactive). Further, the inhibition is 92.4% in assay [6] (setting [23]); 83.2% (active) in assay [7] (at 0.5 µM); 77.8% in [7] (setting [24]); 81.3% in [7] (setting [25]); 96.9% (active) in assay [8] (at 0.5 µM); 98.1% in assay [8] (setting [26]). Further, the inhibition is 96.2% in [8] (setting [27]); -27.4% in assay [8] (single agent, at 0.05 µM); 99.9% in assay [8] (single agent, at 5 µM).
In the case of `CC[C@H](/C=C/[C@@H](C)[C@H]1CC[C@H]2[C@@H]3CC=C4C[C@@H](O)CC[C@]4(C)[C@H]3CC[C@]12C)C(C)C`, the luciferase signal in assay [11] was 52 AU (inactive).
Turning to `CC1(C)O[C@@H]2C[C@H]3[C@@H]4CCC5=CC(=O)C=C[C@]5(C)[C@H]4[C@@H](O)C[C@]3(C)[C@]2(C(=O)CO)O1`, in assay [12], the remaining NAD was 10 nM (inactive). Moreover, the luciferase signal in assay [11] is 172 AU (inactive).

What is called inhibition is the change of the read-out against control, counted positive when it falls. In general, viability refers to the share of living cells, or the viability signal relative to a control.

For the origin of these results see PubChem BioAssay.
